# Measured values: PubChem BioAssay (NCATS)
# Results filed as inconclusive are left out. A call without a number means that no potency is given here. Active and inactive are the calls of the source. Calls follow the shape of the dose curve; as a rule, active = well fitted cell-killing curve with a large enough effect; inconclusive = small, poorly fitted or top-dose-only effect, or effect the other way; inactive = flat fitted curve, though single readings scatter.
# Tested on: Es-2
# Test: Primary qHTS to identify gynecologic anti-cancer compounds using libraries of approved drugs and bioactive compounds (AID 1345084); also: nearly all actives have a fitted effect of over 55% in size
# Conditions: Gynecologic cancer cell panel viability, ATPlite luminescence, 48 h; series mostly up to 57.5 µM
# Outline: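 Cell viability after 48 h drug treatment, ATPlite luminescence readout; five doses.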
row,SMILES,Potency
1,C=C1CCC2[C@](C)(CCC[C@@]2(C)C=O)[C@H]1CC/C(C)=C/CO (stereo partly specified),inactive
2,CC1(CO)CC(O)[C@]2(C(=O)O)CCC34CC3(C=CC3[C@]5(C)C(CC[C@]34C)C(C)(CO)[C@@H](O)[C@H](O)[C@@H]5O)C2C1 (stereo partly specified),inactive
3,C/C=C(/C)C(=O)O[C@@H]1C[C@@H](OC(=O)CC(C)C)C2(C)C3C(=O)C=C(C)C2C3C1(C)C (stereo partly specified),inactive
4,O=C(NCCCN1CCOCC1)c1cnn2c(-c3ccccc3)cc(-c3ccccc3)nc12,inactive
5,Cc1cc(OCCCS(C)(=O)=O)cc(C)c1-c1cccc(COc2ccc3c(c2)OCC3CC(=O)O)c1 (stereo unspecified),inactive
6,CC1=C(C(=O)OC2CCCCC2)C(c2ccc([N+](=O)[O-])cc2)C2=C(CC(C)(C)CC2=O)N1 (stereo unspecified),inactive
7,CC1(C)CC[C@]2(C(=O)O[C@@H]3O[C@H](CO)[C@@H](O)[C@H](O)[C@H]3O)CC[C@]3(C)C(=CCC4[C@@]5(C)CC[C@H](O[C@@H]6O[C@H](C(=O)O)[C@H](O)[C@H](O)[C@H]6O)C(C)(C)C5CC[C@]43C)[C@@H]2C1 (stereo partly specified),inactive
8,CCN1CCN(Cc2ccc(C(=O)Nc3ccc(C)c(Oc4ccc5c(c4)CC(=O)N5)c3)cc2C(F)(F)F)CC1,inactive
9,CC(=O)c1c(C)cc2cccc(O)c2c1O[C@@H]1O[C@H](CO)[C@@H](O)[C@H](O)[C@H]1O,inactive
10,O=C(Nc1ccc(N(Cc2ccsc2)C(=O)Cn2nnc3ccccc32)cc1)C1CC1,inactive
11,COc1ccc(CCc2nc3cc(-c4c(C)noc4C)ccc3n2CC(C)N2CCOCC2)cc1Cl (stereo unspecified),inactive
